Compounds without any hit were thinned out: in the full panel of roughly 79,000, 15% have a hit. Calls of active or inactive are those of the source. Cut-off read from the data, not from the text of the source: active = growth inhibition above about 70%; inactive = the rest.
Legend:
[1] = NCI Yeast Anticancer Drug Screen. Data for the wt1 strain (AID 149);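 note: 0% = growth of vehicle-treated wt1 cultures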; settings: S. cerevisiae wt1 strain (SPY 50644) growth inhibition, active compounds read high
How it was run: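 Yeast wt1 strain exposed to compounds; growth inhibition measured relative to vehicle-treated controls.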

[2] = NCI Yeast Anticancer Drug Screen. Data for the rad50EPP+ strain (AID 151);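 note: 0% = growth of vehicle-treated control cultures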; settings: S. cerevisiae rad50 mutant strain, active compounds read high
How it was run: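 Compounds were applied to the rad50EPP+ yeast strain, which bears a defined DNA repair alteration, and growth inhibition was determined relative to vehicle-treated cultures.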

[3] = NCI Yeast Anticancer Drug Screen. Data for the mgt1 strain (AID 153); settings: S. cerevisiae mgt1 mutant growth inhibition, active compounds read high
How it was run: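 Strain: mgt1 yeast, one of a set carrying defined DNA damage repair or cell cycle control alterations. Compound-treated growth compared with vehicle.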

[4] = NCI Yeast Anticancer Drug Screen. Data for the rad50 strain (AID 155);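 note: 0% = growth of vehicle-only cultures of the same strain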; settings: S. cerevisiae rad50 strain growth inhibition, active compounds read high
How it was run: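 Yeast carrying a defined DNA repair defect were exposed to test compounds, and growth was compared with vehicle-treated controls to give percent inhibition.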

[5] = NCI Yeast Anticancer Drug Screen. Data for the mec2-1 strain (AID 157); settings: S. cerevisiae mec2-1 strain, active compounds read high
How it was run: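 Strain: mec2-1 (DNA repair/cell cycle alteration). Compound exposure, then growth measured; inhibition expressed relative to vehicle.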

[6] = NCI Yeast Anticancer Drug Screen. Data for the rad14 strain (AID 159);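 note: 0% = growth of vehicle-treated control cultures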; settings: S. cerevisiae rad14 strain growth inhibition, active compounds read high
How it was run: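 Yeast cells carrying a defined DNA-repair defect were exposed to compounds, and growth inhibition was calculated relative to vehicle-treated control cultures.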

[7] = NCI Yeast Anticancer Drug Screen. Data for the sgs1 mgt1 strain (AID 161);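 note: 0% = growth of cultures given vehicle only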; settings: S. cerevisiae sgs1 mgt1 strain, active compounds read high
How it was run: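 Test agents were incubated with a DNA-repair-mutant yeast strain. Growth was then read and compared against vehicle-treated controls.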

[8] = NCI Yeast Anticancer Drug Screen. Data for the CLN2oe strain (AID 163);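 note: 0% = growth of vehicle-only control cultures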; settings: S. cerevisiae CLN2oe strain, active compounds read high
How it was run: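 Growth of a genetically modified yeast strain is measured after compound exposure and compared with cultures given vehicle alone.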

[9] = NCI Yeast Anticancer Drug Screen. Data for the cln2 rad14 strain (AID 165);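 note: 0% = growth equal to vehicle treated cultures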; settings: S. cerevisiae cln2 rad14 strain, active compounds read high
How it was run: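 Compounds are applied to the cln2 rad14 yeast strain, and growth is then compared with that of vehicle-treated cultures to give inhibition.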

[10] = NCI Yeast Anticancer Drug Screen. Data for the bub3 strain (AID 167); settings: S. cerevisiae bub3 mutant strain, active compounds read high
How it was run: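 Compounds were applied to a genetically altered yeast strain carrying a cell-cycle control defect. Growth inhibition was scored against vehicle-treated controls.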

[11] = NCI Yeast Anticancer Drug Screen. Data for the wt2 strain (AID 169);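 note: 0% = growth of vehicle-treated yeast cultures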; settings: S. cerevisiae wt2 strain growth inhibition, active compounds read high
How it was run: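 This strain belongs to a panel of yeast strains with defined genetic alterations in DNA damage repair or cell cycle control. Compounds are applied, and growth inhibition is measured against vehicle-treated cultures.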

[12] = NCI Yeast Anticancer Drug Screen. Data for the mlh1 strain (AID 171);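 note: 0% = growth of vehicle-treated control cultures of the same strain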; settings: S. cerevisiae mlh1 strain growth inhibition, active compounds read high
How it was run: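 Growth of the mutant yeast strain after compound exposure, expressed as inhibition relative to vehicle-only controls.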

[13] = NCI Yeast Anticancer Drug Screen. Data for the mlh1 rad18 strain (AID 175); settings: S. cerevisiae mlh1 rad18 strain growth inhibition, active compounds read high
How it was run: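 Read-out is yeast growth inhibition, calculated against vehicle-only controls. The compound was applied to a strain engineered with DNA damage repair alterations.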

[14] = NCI Yeast Anticancer Drug Screen. Data for the rad18 strain (AID 177); settings: S. cerevisiae rad18 mutant growth inhibition, active compounds read high
How it was run: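 Growth of the mutant yeast strain after compound exposure, normalised to vehicle-only cultures.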

[15] = at 5.0 µM (retest, dose inferred, filed as 0.5)
[16] = at 50.0 µM (retest, dose inferred, filed as 5.0)

Measured: growth inhibition

COC(=O)CCC(NC(=S)N/N=C(\C)c1ccccn1)C(=O)OC (stereo not drawn)
inactive: [1]; at 1.2 µM -10% | [1]; at 3.7 µM -22% | [1]; at 11.0 µM 2% | [1]; at 33.0 µM 47% | [2]; at 1.2 µM 6% | [2]; at 3.7 µM -5% | [2]; at 11.0 µM 2% | [2]; at 33.0 µM 18% | [2]; at 100.0 µM 34% | [3]; at 1.2 µM 14% | [3]; at 3.7 µM 6% | [3]; at 11.0 µM 28% | [3]; at 33.0 µM 64% | [4]; at 1.2 µM 8% | [4]; at 3.7 µM 3% | [4]; [15] 34% | [4]; at 11.0 µM 26% | [5]; at 1.2 µM -11% | [5]; at 3.7 µM -7% | [5]; [15] 9% | [5]; at 11.0 µM 12% | [5]; at 33.0 µM 57% | [6]; at 1.2 µM 2% | [6]; at 3.7 µM -3% | [6]; at 11.0 µM 21% | [6]; at 33.0 µM 69% | [7]; [15] 7% | [8]; at 1.2 µM 7% | [8]; at 3.7 µM 2% | [8]; at 11.0 µM 18% | [8]; at 33.0 µM 62% | [9]; [15] -5% | [10]; at 1.2 µM 24% | [10]; at 3.7 µM 28% | [10]; [15] 22% | [10]; at 11.0 µM 32% | [11]; at 1.2 µM -37% | [11]; at 3.7 µM -29% | [11]; at 11.0 µM -3% | [11]; at 33.0 µM 51% | [12]; at 1.2 µM 20% | [12]; at 3.7 µM 2% | [12]; at 11.0 µM 23% | [12]; at 33.0 µM 62% | [13]; [15] -13% | [14]; at 1.2 µM -16% | [14]; at 3.7 µM -27% | [14]; at 11.0 µM 10%
active: [1]; at 100.0 µM 85% | [3]; at 100.0 µM 91% | [4]; at 33.0 µM 72% | [4]; [16] 79% | [4]; at 50.0 µM 77.5% | [4]; at 100.0 µM 93% | [5]; [16] 78% | [5]; at 50.0 µM 77.5% | [5]; at 100.0 µM 90% | [6]; at 100.0 µM 92% | [7]; [16] 80% | [7]; at 50.0 µM 82.8% | [8]; at 100.0 µM 88% | [9]; [16] 82% | [9]; at 50.0 µM 83% | [10]; at 33.0 µM 77% | [10]; [16] 84% | [10]; at 50.0 µM 81.3% | [10]; at 100.0 µM 93% | [11]; at 100.0 µM 87% | [12]; at 100.0 µM 92% | [13]; [16] 79% | [13]; at 50.0 µM 75.5% | [14]; at 33.0 µM 70% | [14]; at 100.0 µM 91%

Source: PubChem BioAssay (NCI)
